SMILES strings stand for the structures. The panel holds about 83,000 compounds, 20% with a hit somewhere; the sample as a whole holds those more often.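 Growth was measured after 48 h exposure to one concentration of compound in 96-well plates. Values under 10 count as active.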 A number with no mark means an inactive call. Activity calls are given as the source filed them.

Some test systems named below: SK-MEL-2 melanoma; EKVX NSCLC; SN12C renal; UO-31 renal; TK-10 renal; ACHN renal; CAKI-1 renal; A498 renal; CCRF-CEM leukemia; MOLT-4 leukemia.
Holding throughout (test): NCI-60 one-dose screen, 48 h (100 = growth as untreated, 0 = no growth, -100 = all killed)
Common to all, as to conditions: 10 µM unless noted

With `COc1ccc(C(=O)CCC(=O)O)cc1`, the growth in the assay with SK-MEL-2 melanoma was 102%; in the assay on EKVX NSCLC it was 78.7%; in the assay on SN12C renal it was 89%; in the assay with UO-31 renal it was 71.7%; in the assay on TK-10 renal, 105%; in the assay with ACHN renal it was 100%. The growth in the assay with CAKI-1 renal is 98.4%; in the assay on A498 renal, 104%; in the assay with CCRF-CEM leukemia it was 48.6%; in the assay on MOLT-4 leukemia, 86.2%.
As for `COC(=O)[C@@H](NC(=O)NC(=O)NC(=O)CI)C(C)C`, the growth in the assay on SK-MEL-2 melanoma was 87.4%; in the assay on EKVX NSCLC it was 95.7%; in the assay with SN12C renal, 90.1%; in the assay on UO-31 renal, -15.4% (active); in the assay with TK-10 renal, 89.8%; in the assay on ACHN renal, 79.8%. In addition, the growth with CAKI-1 renal is -61.6% (active); in the assay on A498 renal, 87.9%; with CCRF-CEM leukemia it was -32.9% (active); with MOLT-4 leukemia it was 10.6%.
In the case of `C=CCCCCOc1ccccc1-c1cnc(OCCCCC=C)n1C`, the growth in the assay on SK-MEL-2 melanoma was 46.1%; in the assay with EKVX NSCLC, 85.2%; in the assay with SN12C renal, 91.1%; in the assay with UO-31 renal, 69.3%; in the assay with TK-10 renal, 75%; in the assay with ACHN renal, 84.5%. For the same compound, the growth with CAKI-1 renal is 54.9%; in the assay on A498 renal, 51.1%; in the assay on CCRF-CEM leukemia it was 80.9%; in the assay on MOLT-4 leukemia, 91.4%.
Consider `CC(C)(C)c1cc(C(=O)N2CCC(C(=O)NCCN)CC2)cc(C(C)(C)C)c1`, for which the growth was 97.4% in the assay on SK-MEL-2 melanoma; 84.7% with EKVX NSCLC; 89.5% in the assay with SN12C renal; 93.3% in the assay with UO-31 renal; 98.4% in the assay with TK-10 renal; 108% in the assay on ACHN renal. Besides, the growth with CAKI-1 renal was 80.7%; in the assay with A498 renal, 56.6%; with CCRF-CEM leukemia it was 94.8%; with MOLT-4 leukemia, 98.5%.
As to `O=C(O)c1cn(C2CC2)c2cc(N3CCN(Cc4c(O)ccc5ccccc45)CC3)c(F)cc2c1=O`, the growth in the assay with SK-MEL-2 melanoma is 73.8%; in the assay with EKVX NSCLC, 60.4%; in the assay with SN12C renal, 30.3%; in the assay with UO-31 renal, 40.1%; with TK-10 renal, 61.4%; in the assay with ACHN renal, 53.9%. In addition, the growth in the assay on CAKI-1 renal was 4.12% (active); with A498 renal, -16.6% (active); in the assay with CCRF-CEM leukemia it was 67.7%; with MOLT-4 leukemia it was 31.6%.
In the case of `CCN(CC)c1cc(N)c(Cc2c(N)cc(N(CC)CC)cc2Cl)c(Cl)c1`, the growth is 41.6% in the assay with SK-MEL-2 melanoma; 31.9% in the assay on EKVX NSCLC; 21.8% in the assay on SN12C renal; 68.5% in the assay with UO-31 renal; 82.1% in the assay on TK-10 renal; 80.2% in the assay on ACHN renal. Also, the growth in the assay with CAKI-1 renal is 65.7%; with A498 renal it was 76.7%; with CCRF-CEM leukemia, 51.5%; in the assay with MOLT-4 leukemia, 40.8%.
Regarding `O=C(CCNCc1ccccc1)c1ccccc1`, the growth in the assay on SK-MEL-2 melanoma is 108%; in the assay on EKVX NSCLC it was 104%; in the assay with SN12C renal it was 109%; with UO-31 renal, 95.9%; in the assay on TK-10 renal, 113%; in the assay on ACHN renal, 107%. In addition, the growth is 100% with CAKI-1 renal, 112% with A498 renal, 116% in the assay with CCRF-CEM leukemia and 109% in the assay on MOLT-4 leukemia.
Take `Cc1ccc(-c2cc(-c3ccc(C)cc3)nc(NCCNc3ccnc4cc(Cl)ccc34)n2)cc1`: the growth in the assay with SK-MEL-2 melanoma was -72.6% (active); in the assay on EKVX NSCLC it was 24.6%; in the assay with SN12C renal, -88.3% (active); in the assay on UO-31 renal, -68.5% (active); in the assay on TK-10 renal, -49.2% (active); in the assay with ACHN renal it was -87.5% (active). Further, the growth in the assay with CAKI-1 renal is -47.8% (active); in the assay on A498 renal, 68.4%; with CCRF-CEM leukemia, 2.06% (active); in the assay on MOLT-4 leukemia, -29.6% (active).
Take `C=C(C)[C@@H]1CC[C@]2(C(N)=O)CC[C@]3(C)[C@H](CC[C@@H]4[C@@]5(C)C/C(=C/c6cccnc6)[C@H](O)C(C)(C)[C@@H]5CC[C@]43C)[C@@H]12`: the growth is -13.2% [100 µM] (active) with SK-MEL-2 melanoma; 33.8% [100 µM] in the assay on EKVX NSCLC; 20% [100 µM] with SN12C renal; 12.2% [100 µM] in the assay on UO-31 renal; 32.5% [100 µM] in the assay on TK-10 renal; 9.24% [100 µM] (active) in the assay on ACHN renal. For the same compound, the growth in the assay with CAKI-1 renal is 10.7% [100 µM]; in the assay with A498 renal, 61.9% [100 µM]; in the assay on CCRF-CEM leukemia it was 5.5% [100 µM] (active); with MOLT-4 leukemia it was 1.99% [100 µM] (active).
`NC(=O)CC1C=CCC1` (stereo not given): the growth in the assay with SK-MEL-2 melanoma was 105%; in the assay on EKVX NSCLC, 105%; in the assay with SN12C renal it was 99.4%; in the assay with UO-31 renal, 91.5%; with TK-10 renal, 89.2%; with ACHN renal it was 100%. Moreover, the growth in the assay with CAKI-1 renal was 99.2%; with A498 renal, 97.1%; with CCRF-CEM leukemia, 82.4%; with MOLT-4 leukemia, 95.6%.
With `C#CC(OC(=O)N(C)C)(c1ccccc1)c1ccc(F)cc1` (stereo not given), the growth in the assay with SK-MEL-2 melanoma was 102%; in the assay with EKVX NSCLC it was 116%; in the assay with SN12C renal, 96.7%; with UO-31 renal it was 89.3%; in the assay on TK-10 renal, 125%; with ACHN renal it was 101%. The growth in the assay with CAKI-1 renal was 91.8%; with A498 renal it was 105%; with CCRF-CEM leukemia it was 116%; in the assay on MOLT-4 leukemia it was 98%.
Consider `CCOC(=O)C(=Cc1ccccc1[N+](=O)[O-])C(=O)OCC`, for which the growth with SK-MEL-2 melanoma was 12%; in the assay on EKVX NSCLC, 68.6%; in the assay with SN12C renal, 24.5%; in the assay on UO-31 renal, 41.5%; in the assay with TK-10 renal it was 22.1%; in the assay with ACHN renal, 16.9%. Also, the growth in the assay on CAKI-1 renal is 24.1%; with A498 renal, 122%; in the assay with CCRF-CEM leukemia, 2.19% (active); in the assay with MOLT-4 leukemia, 11.1%.
With `Cn1cc(-c2noc(-c3cn(C)c4ncc(F)cc34)n2)c2cc(Br)ccc21`, the growth in the assay on SK-MEL-2 melanoma was 103%; in the assay with EKVX NSCLC, 58.4%; in the assay with SN12C renal, 60.2%; in the assay on UO-31 renal, 79.8%; in the assay with TK-10 renal it was 46.5%; in the assay with ACHN renal, 40.3%. In addition, the growth with CAKI-1 renal was 53.5%; with A498 renal it was 91.9%; with CCRF-CEM leukemia, 80.8%; in the assay with MOLT-4 leukemia, 71.1%.

Source of the values: PubChem BioAssay (NCI).
